Source: PubChem BioAssay (Tox21)
Records with an inconclusive call do not appear. The source made the active and inactive calls. Unless noted, the call rests on the fitted dose curve; in most records, active means well fitted curve in the direction sought with a large enough effect in the repeat runs; inconclusive means weak or mixed curves; inactive means no such curve, though single readings can be large; an effect the other way counts as inactive or inconclusive.

How the values were obtained:
[1] = qHTS assay for small molecule agonists of the p53 signaling pathway (AID 651631; calls by dose curve; further: nearly all actives have a fitted effect of over 15% in size; further: potency means the concentration at half of the fitted maximal effect)
Outline: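 Agonist mode screen using a stably integrated beta-lactamase gene under p53 response elements in HCT-116 cells. Compound exposure lasts 16 h at 37 °C; fluorescence intensity is measured following 2 h FRET substrate loading.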

[2] = qHTS assay for small molecules that induce genotoxicity in human embryonic kidney cells expressing luciferase-tagged ATAD5 (AID 651632); further: nearly all actives have a fitted effect of over 15% in size
Outline: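 ATAD5-luc HEK293T, 2,000 cells/well; cpd or DMSO pin-transferred; 16 hr, 37C/5% CO2; Amplite 30 min RT; luminescence.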

[3] = qHTS assay for small molecule agonists of the p53 signaling pathway - cell viability (AID 651633; calls by dose curve;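 further: p53RE-bla HCT reporter cells with a stable beta-lactamase p53 reporter; series mostly up to about 83 µM; nearly all actives have a fitted effect of over 30% in size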)
Outline: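 Viability counter-read: CellTiter-Glo luminescence (30 min, room temperature) in the same p53RE-bla plates. These plates had been exposed to compounds for 16 h at 37 C.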

[4] = qHTS assay for small molecules that induce genotoxicity in human embryonic kidney cells expressing luciferase-tagged ATAD5 - cell viability (AID 651634; calls by dose curve; further: nearly all actives have a fitted effect of over 25% in size)
Outline: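 Fluorescence from CellTiter-Fluor, reporting protease activity within live cells, served as the viability read-out. HEK293T cells carrying luciferase-tagged ATAD5 had been treated with compound for 15.5 hr at 37C.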

[5] = qHTS assay to test for compound auto fluorescence at 590 nm (red) in HepG2 cells (AID 720674)
Outline: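 We screened compounds on adherent HepG2 cells, incubating them for an hour at 37 C in 5% CO2 before reading emission at 590 nm under 540 nm excitation; values reflect equivalence to Rose Bengal sodium fluorescence.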

[6] = qHTS assay to test for compound auto fluorescence at 535 nm (green) in HepG2 cells (AID 720675)
[7] = qHTS assay to test for compound auto fluorescence at 460 nm (blue) in HEK293 cells (AID 720678)
Outline: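 Blue-channel (Ex/Em 405/460 nm) intensity measured in HEK293 cultures after overnight compound exposure at 37C; signal expressed relative to triamterene. Cells plated 2,000 per well in 10% dialyzed FBS medium and allowed 4-5 hr to attach.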

[8] = qHTS assay to test for compound auto fluorescence at 590 nm (red) in HEK293 cells (AID 720679)
Outline: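 Red-channel autofluorescence (Ex/Em 540/590 nm; Rose Bengal sodium reference) was measured after overnight 37C, 5% CO2 exposure of attached HEK293 cells, 2,000 per well in medium with 10% dialyzed FBS.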

[9] = qHTS assay to test for compound auto fluorescence at 535 nm (green) in HEK293 cells (AID 720680)
[10] = qHTS assay to test for compound auto fluorescence at 460 nm (blue) in HEK293 cell free culture (AID 720681)
Outline: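 Blue fluorescence (Ex 405/Em 460 nm, triamterene-equivalent) was read immediately after pin transfer of compound or DMSO into medium (DMEM, 10% FBS) without cells.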

[11] = qHTS assay to test for compound auto fluorescence at 535 nm (green) in HEK293 cell free culture (AID 720682)
Outline: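 No cells present: wells hold DMEM supplemented with 10% FBS, into which compound or vehicle is pinned. Green emission is then recorded (485 nm excitation, 535 nm emission) and scaled to fluorescein.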

[12] = qHTS assay to test for compound auto fluorescence at 590 nm (red) in HEK293 cell free culture (AID 720683)
Outline: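 Red-channel autofluorescence of compounds in culture medium (DMEM, 10% FBS), no cells, measured at 540/590 nm. Rose Bengal sodium is the reference fluorophore for equivalence.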

[13] = qHTS assay to test for compound auto fluorescence at 590 nm (red) in HepG2 cell free culture (AID 720684)
Outline: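 Plate contents were MEM with 10% FBS plus test compound or DMSO, no cells. Fluorescence was recorded with 540 nm excitation and 590 nm emission.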

[14] = qHTS assay to test for compound auto fluorescence at 535 nm (green) in HepG2 cell free culture (AID 720686)
[15] = qHTS assay to test for compound auto fluorescence at 460 nm (blue) in HepG2 cells (AID 720687)
Outline: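 Blue-channel autofluorescence (Ex/Em 405/460 nm, triamterene-equivalent) was measured after 1 hr compound exposure at 37 C, 5% CO2. Cells were HepG2, plated overnight at 37 C in MEM plus 10% FBS.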

[16] = target: Glucocorticoid receptor (Homo sapiens) (UniProt P04150); assay: qHTS assay to identify small molecule agonists of the glucocorticoid receptor (GR) signaling pathway (AID 720691; active means well fitted activation curve with a large enough effect in the signal ratio in the repeat runs, not every such curve was filed as active; the % refers to the signal ratio)
Outline: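 Fluorescence intensity from LiveBLAzer B/G FRET substrate (2 h, room temperature) reports beta-lactamase expression driven by the glucocorticoid response element in GR-bla HeLa cells after 18 h compound exposure at 37 C.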

[17] = qHTS assay to test for compound auto fluorescence at 460 nm (blue) in HepG2 cell free culture (AID 720685)
Outline: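 Compound (23 nL) or DMSO pinned into cell-free MEM with 10% FBS; blue fluorescence read at 405/460 nm excitation/emission, expressed as auto-fluorescence equivalency to triamterene.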

[18] = target: Glucocorticoid receptor (Homo sapiens) (UniProt P04150); assay: qHTS assay to identify small molecule antagonists of the glucocorticoid receptor (GR) signaling pathway (AID 720692; active means well fitted inhibition curve with a large enough effect in the signal ratio in the repeat runs, not every such curve was filed as active; the % refers to the signal ratio)
Outline: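 HeLa GR-bla cells; cmpd + dex 5 nM final, 18 h 37 C; LiveBLAzer B/G FRET substrate 2 h RT; fluorescence intensity read. Antagonist mode, qHTS.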

[19] = qHTS assay for small molecule disruptors of the mitochondrial membrane potential (AID 720635); further: potency means the concentration at half of the fitted maximal effect
Outline: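 Mitochondrial membrane potential tracked with Mito-MPS dye, red aggregates (ex 540/em 590 nm) against green monomers (ex 490/em 535 nm). Compound treatment 1 hr at 37C, dye 30 min in HepG2.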

[20] = qHTS assay for small molecule disruptors of the mitochondrial membrane potential - cell viability (AID 720634; calls by dose curve;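 further: human HepG2 liver cancer cells; series mostly up to about 83 µM; nearly all actives have a fitted effect of over 20% in size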)
Outline: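 Cells: HepG2, 2,000/well, attached overnight. Compound 1 hr, 37 C/5% CO2. +m-MPI dye, +CellTiter-Glo 30 min RT. Readout: luminescence (ATP).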
On the % scale 0 is the no-effect control and ±100 the full control effect.

Glucocorticoid receptor (Homo sapiens), sequence (P04150 whole entry, looked up): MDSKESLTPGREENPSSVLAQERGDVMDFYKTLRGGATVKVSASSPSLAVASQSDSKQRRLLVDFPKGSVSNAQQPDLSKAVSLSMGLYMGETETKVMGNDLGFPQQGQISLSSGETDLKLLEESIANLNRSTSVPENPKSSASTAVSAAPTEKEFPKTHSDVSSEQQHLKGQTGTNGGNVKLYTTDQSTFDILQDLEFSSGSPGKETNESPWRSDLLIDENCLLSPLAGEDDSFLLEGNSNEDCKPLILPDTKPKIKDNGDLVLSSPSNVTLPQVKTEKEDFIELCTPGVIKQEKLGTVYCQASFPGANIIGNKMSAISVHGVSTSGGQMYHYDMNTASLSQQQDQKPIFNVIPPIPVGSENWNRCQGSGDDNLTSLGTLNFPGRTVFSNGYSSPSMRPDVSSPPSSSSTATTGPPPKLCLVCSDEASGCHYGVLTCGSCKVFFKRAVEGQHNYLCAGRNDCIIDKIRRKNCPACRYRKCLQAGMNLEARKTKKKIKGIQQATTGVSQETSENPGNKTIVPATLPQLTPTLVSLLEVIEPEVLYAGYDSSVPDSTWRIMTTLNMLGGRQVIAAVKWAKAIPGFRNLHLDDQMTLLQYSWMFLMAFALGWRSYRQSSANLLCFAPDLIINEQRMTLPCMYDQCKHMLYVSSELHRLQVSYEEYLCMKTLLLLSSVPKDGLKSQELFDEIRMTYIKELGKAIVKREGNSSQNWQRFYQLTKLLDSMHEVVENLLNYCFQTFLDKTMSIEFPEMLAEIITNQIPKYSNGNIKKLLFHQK

CCOC(=O)/C=C/C(=O)OCC
inactive: Potency [1] | Potency [2] | Potency [3] | Potency [4] | outcome [5] | outcome [6] | Potency [7] | outcome [8] | outcome [9] | Potency [10] | outcome [11] | outcome [12] | outcome [13] | outcome [14] | Potency [15] | Potency [16]

Oc1cccc(O)c1O
inactive: Potency [1] | Potency [2] | Potency [3] | Potency [4] | outcome [5] | outcome [6] | Potency [7] | outcome [8] | Potency [10] | outcome [11] | outcome [12] | outcome [13] | Potency [17] | outcome [14] | Potency [15] | Potency [18]

CC(C)Nc1cccnc1N1CCN(C(=O)c2cc3cc(NS(C)(=O)=O)ccc3[nH]2)CC1
inactive: Potency [1] | Potency [2] | Potency [3] | Potency [4] | outcome [5] | outcome [6] | outcome [8] | outcome [9] | Potency [10] | outcome [11] | outcome [12] | Potency [17] | outcome [14] | Potency [16]
active: Potency [19] 26.6 µM

COc1cc(N)c(Cl)cc1C(=O)NC1CCN(CCCOc2ccc(F)cc2)CC1OC (stereo not drawn)
inactive: Potency [1] | Potency [2] | Potency [3] | Potency [4] | fluorescence, relative to Rose Bengal [5] 0.956% [at 18.6 µM] | fluorescence, % of fluorescein control [6] -0.0882% [at 18.6 µM] | fluorescence, % of fluorescent control [8] 0.102% [at 18.6 µM] | fluorescence, % of fluorescent control [10] -0.0155% [at 18.6 µM] | activity change [11] 0.0082% [at 18.6 µM] | fluorescence, % of fluorescent control [12] 0.142% [at 18.6 µM] | fluorescence, % of Rose Bengal [13] -0.186% [at 18.6 µM] | fluorescence, % of fluorescent control [17] -0.0728% [at 18.6 µM] | fluorescence, % of fluorescein control [14] -0.0661% [at 18.6 µM] | fluorescence, % of fluorescent control [15] 0.156% [at 18.6 µM]

C/C=C(/C(=C/C)c1ccc(O)cc1)c1ccc(O)cc1
inactive: Potency [2] | Potency [4] | Potency [20] | fluorescence, relative to Rose Bengal [5] 0.479% [at 18.6 µM] | fluorescence, % of fluorescein control [6] 0.154% [at 18.6 µM] | fluorescence, % of triamterene [7] 0.118% [at 18.6 µM] | fluorescence, % of fluorescent control [8] 0.023% [at 18.6 µM] | fluorescence, % of fluorescein [9] 0.128% [at 18.6 µM] | fluorescence, % of fluorescent control [10] 0.115% [at 18.6 µM] | activity change [11] -0.004% [at 18.6 µM] | fluorescence, % of fluorescent control [12] 0.121% [at 18.6 µM] | fluorescence, % of Rose Bengal [13] 0.0319% [at 18.6 µM] | fluorescence, % of fluorescent control [17] -0.0042% [at 18.6 µM] | fluorescence, % of fluorescein control [14] -0.0063% [at 18.6 µM] | fluorescence, % of fluorescent control [15] 0.0165% [at 18.6 µM] | Potency [16]
active: Potency [1] 3.2 µM | Potency [19] 9.02 µM

CC(C)C(O)(c1ccc(OC(F)(F)F)cc1)c1cncnc1 (stereo not drawn)
inactive: Potency [1] | Potency [3] | Potency [4] | Potency [20] | outcome [5] | outcome [6] | Potency [7] | outcome [8] | outcome [9] | Potency [10] | outcome [11] | outcome [12] | outcome [13] | Potency [17] | outcome [14] | Potency [15]

Clc1cc(Cl)nc(Cl)n1
inactive: Potency [1] | Potency [3] | Potency [19] | outcome [5] | outcome [6] | Potency [7] | outcome [8] | outcome [9] | Potency [10] | outcome [11] | outcome [12] | outcome [13] | outcome [14]

CCCCCCNC(=O)n1cc(F)c(=O)[nH]c1=O
active: Potency [1] 1.5 µM
inactive: Potency [4] | Potency [20] | outcome [5] | outcome [6] | outcome [8] | outcome [9] | Potency [10] | outcome [11] | outcome [12] | outcome [13] | Potency [17] | outcome [14] | Potency [15]

O[C@@H]1CO[C@H]2[C@@H]1OC[C@@H]2O
inactive: Potency [1] | Potency [2] | Potency [4] | Potency [20] | Potency [19] | outcome [5] | outcome [6] | Potency [7] | outcome [8] | outcome [9] | Potency [10] | outcome [11] | outcome [12] | outcome [13] | outcome [14] | Potency [15] | Potency [18]

CCOC(=O)[C@H](CCc1ccccc1)N[C@@H](C)C(=O)N(CC(=O)O)C1Cc2ccccc2C1
inactive: Potency [1] | Potency [2] | Potency [4] | Potency [20] | outcome [5] | outcome [6] | Potency [7] | outcome [8] | outcome [9] | Potency [10] | outcome [11] | outcome [12] | outcome [13] | Potency [17] | outcome [14] | Potency [15] | Potency [16]

O=C(CCc1ccc(O)cc1)c1c(O)cc(O)cc1O
active: Potency [1] 70.1 µM
inactive: Potency [2] | outcome [5] | outcome [6] | Potency [7] | outcome [8] | outcome [9] | Potency [10] | outcome [11] | outcome [12] | outcome [13] | Potency [17] | outcome [14] | Potency [15]

CC/C=C1/OC(=O)c2ccccc21
inactive: Potency [1] | Potency [3] | Potency [4] | Potency [20] | Potency [19] | outcome [5] | outcome [6] | Potency [7] | outcome [8] | outcome [9] | Potency [10] | outcome [11] | outcome [12] | outcome [13] | Potency [17] | outcome [14] | Potency [15] | Potency [18]

NC1[C@H]2CN(c3nc4c(cc3F)c(=O)c(C(=O)O)cn4-c3ccc(F)cc3F)C[C@@H]12 (stereo partly drawn)
inactive: Potency [20] | outcome [5] | outcome [6] | Potency [7] | outcome [8] | outcome [9] | Potency [10] | outcome [11] | outcome [12] | outcome [13] | Potency [17] | outcome [14] | Potency [15] | Potency [16]
active: Potency [1] 29.8 µM

Cc1ccc(OC(=O)c2ccccc2O)cc1
inactive: Potency [1] | Potency [2] | Potency [4] | Potency [20] | outcome [6] | Potency [7] | outcome [8] | outcome [9] | Potency [10] | outcome [11] | outcome [12] | Potency [17] | outcome [14] | Potency [15] | Potency [16]
